In PubChem BioAssay AID1777 (Sanford-Burnham Center for Chemical Genomics, 2009):
Hit rate of the full screen: of about 280,000 compounds, about 50 (0.02%) were called active. What follows is part of a selection rich in actives, with near analogues and random picks from the rest. Measured potencies and affinities stand elsewhere. Unmarked numbers belong to inactive results. Cut-off read from the data, not from the text of the source: active = activation above about 50% (passing the limit was not always enough); inactive = the rest.

Target: Kappa-type opioid receptor (Homo sapiens) (UniProt P41145)
Sequence (P41145 whole entry, looked up): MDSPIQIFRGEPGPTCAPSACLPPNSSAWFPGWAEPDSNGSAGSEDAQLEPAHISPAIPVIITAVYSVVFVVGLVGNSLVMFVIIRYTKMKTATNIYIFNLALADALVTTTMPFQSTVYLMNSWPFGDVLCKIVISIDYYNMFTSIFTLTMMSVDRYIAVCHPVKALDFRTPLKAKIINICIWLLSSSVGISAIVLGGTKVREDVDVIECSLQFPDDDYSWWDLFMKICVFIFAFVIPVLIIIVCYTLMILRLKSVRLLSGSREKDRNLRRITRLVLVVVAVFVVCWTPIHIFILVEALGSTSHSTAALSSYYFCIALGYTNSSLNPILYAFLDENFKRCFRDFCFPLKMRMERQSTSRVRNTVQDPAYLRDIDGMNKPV
Assay: KOR agonists, beta-arrestin recruitment, primary screen, cell-based, luminescence, uHTS (AID 1777)
Conditions: at 10 µM, hits give high values

SMILES | activation
CCCN(Cc1cc2cc(C)ccc2[nH]c1=O)C(=O)c1ccccn1 | 9.9%
O=C1CN(CC(=O)N2CCCCC2)c2ccccc2O1 | -1.4%
CC(C)N1CCc2c(sc(NC(=O)c3ccc4ccccc4c3)c2C(N)=O)C1 | -0.3%
CCc1ccccc1OCC(=O)N(CC)CC(=O)NCc1ccc(F)cc1 | -3%
COc1ccc(C[C@H]2CN3C(=NC[C@H]3C)N2CCNC(=O)c2ccc(C)c(Br)c2)cc1 | 12.5%
Cc1ccc(S(=O)(=O)Nc2ccccc2C(=O)Nc2nc(-c3ccc(F)cc3)cs2)cc1 | 13%
O=C(CSc1nnc(-c2ccccn2)n1Cc1ccco1)c1ccc(Cl)cc1 | 81.9%
Cc1nnc(SCC(=O)N2c3ccccc3CC2C)[nH]c1=O (stereo not drawn) | 7.1%
CCCCN(Cc1cc2cc(OC)ccc2[nH]c1=O)C(=O)c1ccccn1 | 40.3%
COc1cc([N+](=O)[O-])ccc1NC(=O)Nc1ccc(C(=O)N2CCCC2)cc1 | -5.9%
CC(C)C[C@H](NC(=O)c1nc[nH]c1C(=O)N[C@@H](CCCCNC(=O)OC(C)(C)C)C(=O)OC(C)(C)C)C(=O)OC(C)(C)C | 5.3%
CCC(C)(C(=O)NC1CCCC1)N(Cc1cccs1)C(C)=O (stereo not drawn) | -2.2%
CC(Nc1cccnc1)=C(C#N)C#N | -7.7%
O=C(NC1CCCCC1)c1ccc(S(=O)(=O)N2CCOCC2)cc1 | 2%
CC(C)OCCCNC(=O)C(Cc1ccccc1)NS(=O)(=O)c1ccc2c(c1)CCC(=O)N2 (stereo not drawn) | 0.5%
C=CCSc1nc(C)c(CCC(C)C)c(=O)[nH]1 | -2.2%
Cc1ccc(C(=O)NCCN2C3=NC[C@H](C)N3C[C@H]2Cc2ccc(O)cc2)cc1Br | 25.2%
CCOc1ccccc1NC(=O)CCn1cccc1 | -0.4%
O=c1[nH]cc(S(=O)(=O)NCc2ccccc2)c(=O)[nH]1 | -1.3%
Cc1cc(C)cc(C(=O)NCC(=O)OCC(=O)N2CCN(S(=O)(=O)c3ccc4ccccc4c3)CC2)c1 | -0.4%
CC(=O)N(Cc1ccco1)C1(C(=O)NC2CCCC2)CCCCC1 | -1%
CC(=O)Nc1nc(SCC(=O)NCC2CCCO2)[nH]c(=O)c1NC(=O)c1cccs1 (stereo not drawn) | -4.2%
O=C(NCC1CCCO1)C1CCCN(S(=O)(=O)c2ccc(Br)cc2)C1 (stereo not drawn) | 0.4%

SMILES | activation
COCC(=O)N(Cc1cc2ccccc2[nH]c1=O)c1ccc(OC)cc1 | 9.6%
CCN(C(=O)COC(=O)C1CCN(S(=O)(=O)c2c(Cl)cccc2Cl)CC1)C1CCCCC1 | -3.1%
N#Cc1ccc(-c2ccc(F)cc2)nc1SCC(=O)Nc1sc2c(c1C#N)CCC2 | -1%
CCC(C)(C)N=C(NC#N)Nc1cccnc1 | 87.5% (active)
Nc1ccc(C2(c3ccc(N)cc3)OC(=O)c3ccccc32)cc1 | -7.1%
C=C(C)CSc1nnc2n(Cc3ccccc3)c(=O)c3c4c(sc3n12)CCC4 | -1.4%
CCC(C)(C(=O)NC1CCCCC1)N(C)C(=O)c1ccccn1 (stereo not drawn) | 1.2%
CC(=O)N1CCN(c2ccc(NC(=O)c3cc(Cl)ccc3Cl)cc2)CC1 | -3.7%
Cc1ccc(C(=O)NC(=S)Nc2cccc(NC(=O)c3ccccc3Cl)c2)cc1[N+](=O)[O-] | 1.9%
CCN(CC)S(=O)(=O)c1ccc(-c2nnc(SCC(=O)c3ccc(OC)cc3)o2)cc1 | 3.1%
c1ccc(Cn2c(-c3cccs3)nc3nc4ccccc4nc32)cc1 | 65.7% (active)
CC(=O)Nc1ccc(N/C=C/C(=O)c2ccccc2)cc1 | -0.7%
O=C(CSc1nnc(CNC(=O)c2c(F)cccc2F)o1)c1ccccc1 | 4.5%
O=c1cc(N2CCN(c3ccccc3)CC2)[nH]c(=O)n1Cc1ccc(F)cc1 | -5.2%
Cc1cccc(N2CCN(C(=O)c3cccc(N4CCCC4=O)c3)CC2)c1C | -3.4%
CC1CCCN(C(=S)Nc2ccc(S(=O)(=O)N3CCCCC3)cc2)C1 (stereo not drawn) | -0.4%
Cc1c(Cl)cccc1N1C(=O)C2ON(c3ccccc3)C(c3cccnc3)C2C1=O (stereo not drawn) | 0.9%
NC1=NC(c2cn[nH]c2-c2ccc(F)cc2)n2c(nc3ccccc32)N1 (stereo not drawn) | 0.5%
Cc1ccc(-n2nnc3c(=O)n(CC(=O)c4ccccc4)cnc32)cc1 | 4.2%
CCOC(=O)c1ccccc1N/C=C1\CCCC1=O | 0.9%
COc1ccc(S(=O)(=O)Nc2ccccc2C(=O)Nc2nc(-c3ccc(F)cc3)cs2)cc1OC | 15.1%
O=C(CN1CCN(c2ccc(F)cc2)CC1)Nc1cccnc1Cl | 0.4%
Cc1ccc2cc(CN(Cc3ccc4c(c3)OCO4)Cc3nnnn3Cc3ccco3)c(=O)[nH]c2c1 | 26.7%

SMILES | activation
Cc1oc(-c2ccccc2F)nc1CS(=O)CC(=O)NC1CC1 (stereo not drawn) | 0.9%
N#C/C(=C\c1ccc(-c2nc3ccccc3s2)o1)C(N)=O | 0.2%
COc1ccc([N+](=O)[O-])cc1NC(=O)COC(=O)c1ccccc1C(=O)c1ccccc1 | -5.5%
Cc1cc(C(=O)CSc2nncn2C)c(C)n1-c1ccccc1 | -2.9%
COc1cccc(CN2CC(C(=O)N(C)Cc3nc(C)cs3)CCC2=O)c1 (stereo not drawn) | -2.2%
COc1ccc(C(=O)CSc2nnc(-c3ccc(C)cc3)o2)cc1 | -0.9%
COc1ccc(OC)c(NC(=O)c2ccc(CSc3ncccn3)cc2)c1 | -7.7%
Cc1ccc2nc(C)c(C(=O)N/N=C/c3ccc(N4CCOCC4)cc3)cc2c1 | 3%
Cc1cccc(N2CCN(C(=O)C(Cc3ccccc3)n3cccc3)CC2)c1C (stereo not drawn) | 81%
CN=C1SC(CC(=O)Nc2ccccc2F)C(=O)N1/N=C/c1ccc(O)c(OC)c1 (stereo not drawn) | 14.6%
Cc1ccc(O)c(C(=O)c2cnn(C(=O)COc3ccc(Cl)cc3)c2)c1 | 0.1%
CCC(C)(C(=O)NC1CCCC1)N(C)C(=O)c1ccccn1 (stereo not drawn) | -0.7%
CCC(=O)Nc1c2c(nn1-c1cccc(Cl)c1)CS(=O)(=O)C2 | -8.6%
CCC1(c2ccc(F)cc2)NC(=O)N(CC(=O)Nc2ccccc2Cl)C1=O (stereo not drawn) | -0.1%
CC(=O)NCC(=O)N(Cc1ccco1)C1(C(=O)NC2CCCCC2)CCCCC1 | 3.8%
Cc1cccc2cc(CN(Cc3cccs3)C(c3nnnn3C3CCCC3)C(C)C)c(=O)[nH]c12 (stereo not drawn) | 66% (active)
CN(c1ccccc1C(=O)Nc1ccc(CC#N)cc1)S(=O)(=O)c1ccccc1 | 2.4%
CCOc1ccccc1NC(=O)CN(C)S(=O)(=O)c1ccc2[nH]c(=O)oc2c1 | -1.5%
COc1cc(OC)cc(C(=O)NCC(=O)N2CCCCC2)c1 | -0.7%
O=C(Cc1ccc([N+](=O)[O-])cc1)N/N=C/c1ccccc1F | -4.4%
COc1ccc(-c2ccc(C#N)c(SCC(=O)Nc3sc4c(c3C#N)CCC4)n2)cc1 | -2.3%
Nc1ccc(C2(c3ccc(N)cc3)C(=O)Nc3ccccc32)cc1 | 0.1%
